Experimental data from PubChem BioAssay.
Unmarked numbers belong to inactive results. For some of these results: Results with a measured potency or affinity are listed apart. Calls of active or inactive are those of the source. Unless noted, the rule behind the calls is not given here.

Assays:
[1] = antimalarial activity against Dd2 strain (AID 2302;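 active = growth inhibition above 50% at the single 2 µM test dose, taken to imply half-maximal potency below 2 µM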;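 note: 0% = DMSO untreated growth and 100% = chloroquine plus artemisinin killed control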); conditions: P. falciparum Dd2 in RBCs, LDH growth readout, 72 h; at 2 µM; active compounds read high
[2] = human hepatoma cell viability loss – ATP luminescence, cytotoxicity control for P. falciparum antimalarial project, primary screen (AID 2303;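 active = inhibition above 50%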;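 note: 0% = DMSO wells and 100% = digitonin-killed cells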); conditions: HepG2 viability, 24-48 h, at 10 µM, active compounds read high
[3] = biological target: L-lactate dehydrogenase (Plasmodium falciparum (isolate CDC / Honduras)) (UniProt Q27743); assay: PfLDH activity inhibition – cell lysate, 3D7 strain, counter-screen for P. falciparum growth inhibition project (AID 2304);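 note: 0% = vehicle and 100% = reference inhibitor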; conditions: P. falciparum 3D7 crude extract, LDH APAD/NBT absorbance; at 2 µM; active compounds read high
[4] = inhibition of 3D7 malaria parasite growth – strain 3D7 (AID 2306);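 note: 0% = DMSO wells and 100% = chloroquine plus artemisinin control wells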; conditions: P. falciparum 3D7 erythrocytic growth, LDH absorbance, 72 h; at 2 µM; active compounds read high
[5] = biological target: Calcium-dependent protein kinase 1 (Plasmodium falciparum (isolate 3D7)) (UniProt P62344); assay: PfCDPK1 kinase inhibitors, biochemical, TCAMS library (AID 1159585; cut-off not given, nearly all actives have IC50 up to about 0.98 µM;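 note: inhibitors leave more ATP so luminescence rises with inhibition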); conditions: recombinant PfCDPK1, Kinase-Glo ATP depletion luminescence
[6] = biological target: Plasmodium falciparum protein kinase 6 (PK6, PF3D7_1337100) (UniProt Q8IDW1); assay: PfPK6 kinase inhibitors, biochemical, TCAMS library (AID 1159586); conditions: recombinant PfPK6, Kinase-Glo ATP depletion luminescence
[7] = biological target: Protein kinase 7 (PK7), Plasmodium falciparum 3D7 (PF3D7_0213400) (UniProt Q7YTF7); assay: inhibition of Plasmodium PK7 catalytic activity – biochemical, TCAMS antimalarial set, Kinase-Glo luminescence (AID 1159587); conditions: recombinant PfPK7, Kinase-Glo ATP depletion luminescence
[8] = biological target: Calcium-dependent protein kinase 4 (Plasmodium falciparum (isolate 3D7)) (UniProt Q8IBS5); assay: PfCDPK4 kinase inhibitors, biochemical, TCAMS library (AID 1159588; cut-off not given, nearly all actives have IC50 up to about 0.91 µM); conditions: recombinant PfCDPK4, Kinase-Glo ATP depletion luminescence
Chain of Calcium-dependent protein kinase 4 (Plasmodium falciparum (isolate 3D7)) (Q8IBS5 whole entry, looked up): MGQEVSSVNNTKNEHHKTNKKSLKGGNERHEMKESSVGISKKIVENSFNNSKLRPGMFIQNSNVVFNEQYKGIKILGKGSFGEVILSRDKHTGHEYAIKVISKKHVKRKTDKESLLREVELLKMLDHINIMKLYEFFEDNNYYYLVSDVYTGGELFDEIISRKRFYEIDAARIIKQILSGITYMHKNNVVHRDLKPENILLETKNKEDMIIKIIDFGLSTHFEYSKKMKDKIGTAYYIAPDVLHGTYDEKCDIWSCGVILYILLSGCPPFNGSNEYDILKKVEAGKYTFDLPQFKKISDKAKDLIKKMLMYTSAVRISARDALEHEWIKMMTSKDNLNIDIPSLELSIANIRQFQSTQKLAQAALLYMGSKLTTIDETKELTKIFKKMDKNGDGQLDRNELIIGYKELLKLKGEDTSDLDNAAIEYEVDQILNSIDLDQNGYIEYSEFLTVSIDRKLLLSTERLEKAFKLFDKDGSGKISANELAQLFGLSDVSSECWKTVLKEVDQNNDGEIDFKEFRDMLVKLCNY

Chain of Plasmodium falciparum protein kinase 6 (PK6, PF3D7_1337100) (Q8IDW1 1-305): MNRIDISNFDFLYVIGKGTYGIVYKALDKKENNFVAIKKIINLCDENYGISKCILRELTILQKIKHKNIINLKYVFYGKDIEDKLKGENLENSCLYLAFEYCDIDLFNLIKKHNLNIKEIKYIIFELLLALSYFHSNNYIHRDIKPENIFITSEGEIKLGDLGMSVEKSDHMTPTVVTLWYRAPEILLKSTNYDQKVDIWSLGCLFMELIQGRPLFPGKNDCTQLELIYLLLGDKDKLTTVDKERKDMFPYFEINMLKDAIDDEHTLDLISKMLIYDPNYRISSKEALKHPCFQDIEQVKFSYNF
Chain of Calcium-dependent protein kinase 1 (Plasmodium falciparum (isolate 3D7)) (P62344 whole entry, looked up): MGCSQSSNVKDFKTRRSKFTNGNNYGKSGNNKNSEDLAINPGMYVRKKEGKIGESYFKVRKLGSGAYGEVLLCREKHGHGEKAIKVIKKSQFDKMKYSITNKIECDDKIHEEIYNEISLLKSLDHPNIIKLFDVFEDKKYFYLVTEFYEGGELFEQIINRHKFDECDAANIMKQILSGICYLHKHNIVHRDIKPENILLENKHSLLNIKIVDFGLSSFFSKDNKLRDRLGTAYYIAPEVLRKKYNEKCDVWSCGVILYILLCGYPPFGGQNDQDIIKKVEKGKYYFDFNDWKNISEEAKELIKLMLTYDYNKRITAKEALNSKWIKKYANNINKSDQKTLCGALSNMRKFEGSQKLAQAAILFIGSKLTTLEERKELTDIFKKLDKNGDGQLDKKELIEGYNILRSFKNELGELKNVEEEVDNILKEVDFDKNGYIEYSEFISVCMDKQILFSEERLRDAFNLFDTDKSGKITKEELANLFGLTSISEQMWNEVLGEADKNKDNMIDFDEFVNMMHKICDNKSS
Chain of L-lactate dehydrogenase (Plasmodium falciparum (isolate CDC / Honduras)) (Q27743 whole entry, looked up): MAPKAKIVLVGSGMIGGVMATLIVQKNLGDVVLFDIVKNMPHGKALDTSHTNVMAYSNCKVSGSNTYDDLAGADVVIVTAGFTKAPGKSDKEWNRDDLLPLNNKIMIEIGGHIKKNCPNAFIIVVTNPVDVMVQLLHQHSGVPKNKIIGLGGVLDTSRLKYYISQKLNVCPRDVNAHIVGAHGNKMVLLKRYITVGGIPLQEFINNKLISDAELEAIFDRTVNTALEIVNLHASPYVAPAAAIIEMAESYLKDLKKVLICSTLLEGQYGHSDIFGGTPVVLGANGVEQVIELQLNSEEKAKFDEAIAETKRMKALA
Chain of Protein kinase 7 (PK7), Plasmodium falciparum 3D7 (PF3D7_0213400) (Q7YTF7 1-343): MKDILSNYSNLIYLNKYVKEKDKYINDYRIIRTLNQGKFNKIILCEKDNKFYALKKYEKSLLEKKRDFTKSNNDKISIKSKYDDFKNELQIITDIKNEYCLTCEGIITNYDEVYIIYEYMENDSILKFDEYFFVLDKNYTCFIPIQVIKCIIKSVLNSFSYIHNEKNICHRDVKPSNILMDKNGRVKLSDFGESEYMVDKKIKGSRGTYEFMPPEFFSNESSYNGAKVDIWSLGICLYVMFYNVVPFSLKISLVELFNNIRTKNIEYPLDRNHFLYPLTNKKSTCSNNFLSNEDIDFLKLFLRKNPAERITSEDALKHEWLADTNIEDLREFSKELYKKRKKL

Compound | growth inhibition [1] | inhibition [2] | inhibition [3] [%] | growth inhibition [4] | outcome [5] | outcome [6] | outcome [7] | outcome [8]
COc1cc(N)c(Cl)cc1C(=O)NCC1CCN(c2nc(C)cc(C)n2)CC1 | 95% (active) | -6% | 4 | 96% (active) | inactive | inactive | inactive | inactive
Cc1ccc(NC(=O)c2ccc3ncccc3c2)cc1OC1CCN(Cc2ccsc2)CC1 | 29% | 21% | -2 | 93% (active) | inactive | inactive | inactive | inactive
CCCc1ccccc1OCC(O)CN(C1CCCC1)C1CCCC1 (stereo not drawn) | 97% (active) | 49% | -7 | 97% (active) | inactive | inactive | inactive | inactive
O=C(NCC1CC1)C1CCN(C(c2ccccc2)c2cc(F)cc(F)c2)CC1 (stereo not drawn) | 95% (active) | -3% | 9 | 99% (active) | inactive | inactive | inactive | inactive
Clc1ccc(-c2ncc(-c3ccncc3)[nH]2)cc1Cl | 63% (active) | 1% | -5 | 96% (active) | inactive | inactive | inactive | inactive
CN1CCCC(CN2CCN(Cc3cccc(-c4ccc(-c5nc6ccccc6[nH]5)cc4)c3)CC2)C1 (stereo not drawn) | 101% (active) | 73% (active) | -2 | 100% (active) | inactive | inactive | inactive | inactive
CCOc1c(C)cc(C(F)(F)F)cc1CNCCCNc1cc(=O)c2ccccc2[nH]1 | 1% | -1% | -7 | 97% (active) | inactive | inactive | inactive | inactive
COc1ccc(-c2csc3nc(C)nc(Cl)c23)cc1OC | 95% (active) | -10% | -6 | 97% (active) | inactive | inactive | inactive | inactive
Nc1ncnc2c1ncn2C(CO)Cc1ccc(O)cc1 (stereo not drawn) | 0% | -5% | -2 | 93% (active) | inactive | inactive | inactive | inactive
O=C(Nc1ccc(OC2CCN(Cc3ccccc3)CC2)c(Cl)c1)c1cccs1 | 95% (active) | 2% | 4 | 96% (active) | inactive | inactive | inactive | inactive
CCCCCCCN1CC[C@@H](CCCc2ccnc3ccc(OCCN4CCOCC4)cc23)[C@@H](CC)C1 | 3% | 14% | 0 | 89% (active) | inactive | inactive | inactive | inactive
Cc1ccc2nc(C)n(C3CCN(C(=O)C4(c5ccccc5)CC4)CC3)c2c1 | 83% (active) | 8% | 7 | 100% (active) | inactive | inactive | inactive | inactive
Cn1c(-c2ccccc2)cc2c3c(=O)cc(C(F)(F)F)[nH]c3ccc21 | 49% | 21% | -1 | 95% (active) | inactive | inactive | inactive | inactive
CCN(CC)CCOc1c(Cl)cc(Cl)cc1CNCCCNc1cc(=O)c2ccccc2[nH]1 | 6% | 11% | -1 | 97% (active) | inactive | inactive | inactive | inactive
CCCCCn1c(Sc2ccc(C#N)c([N+](=O)[O-])c2)nnc1-c1ccc(Cl)cc1 | 29% | 18% | 3 | 88% (active) | inactive | inactive | inactive | inactive
Cc1cccc(C)c1OC(=O)CSc1nnc(-c2ccccc2O)o1 | -2% | 11% | 0 | 97% (active) | inactive | inactive | inactive | inactive
COc1ccc(-c2cccc(NC(=O)c3cccc(F)c3)c2)cc1CN1CCCN(C)CC1 | 78% (active) | 42% | 0 | 101% (active) | inactive | inactive | inactive | inactive
CCCCC(CC)NC(=O)[C@H]1CNCCN1C(=O)CCCc1ccccc1 (stereo partly drawn) | -1% | 5% | 1 | 94% (active) | inactive | inactive | inactive | inactive
CCC(Nc1noc(-c2c(-c3ccccc3)noc2C)n1)c1ccccc1 (stereo not drawn) | 85% (active) | 4% | 1 | 99% (active) | inactive | inactive | inactive | inactive
COc1ccccc1CCNC(=O)c1cnc(N2CCN(c3ccncc3)CC2)c(Cl)c1 | 54% (active) | 30% | 4 | 98% (active) | inactive | inactive | inactive | inactive
CCC(C)NS(=O)(=O)c1ccc2nc(Nc3ccc(C)cc3)n(C3CCCCC3C)c2c1 (stereo not drawn) | 99% (active) | 1% | 1 | 95% (active) | inactive | inactive | inactive | inactive

Compound | growth inhibition [1] | inhibition [2] | inhibition [3] [%] | growth inhibition [4] | outcome [5] | outcome [6] | outcome [7] | outcome [8]
CC(C)Cc1cnc2nc(N)nc(N)c2c1 | -2% | 66% (active) | 1 | 98% (active) | inactive | inactive | inactive | inactive
COc1ccc(Nc2nc(C)cc(NCc3ccc(-c4c(C)noc4C)cc3)n2)cc1 | 50% (active) | 48% | -5 | 99% (active) | inactive | inactive | inactive | inactive
N#Cc1ccc(CN2CCCN(Cc3cccc(NC(=O)c4cc5ccccc5s4)c3)CC2)cc1 | 36% | 31% | 0 | 97% (active) | inactive | inactive | inactive | inactive
COc1ccc2nc3cc(Cl)ccc3c(NCCNCC(O)CO)c2n1 (stereo not drawn) | 101% (active) | 12% | 2 | 100% (active) | inactive | inactive | inactive | inactive
O=C(Nc1cccc(F)c1)NC1CCN(c2ccnc3cc(Cl)ccc23)CC1 | 37% | 11% | -4 | 96% (active) | inactive | inactive | inactive | inactive
Oc1ccc(CCNc2nc(NCc3ccccc3-c3ccc(C(F)(F)F)cc3)nc(N3CCCNCC3)n2)cc1 | 2% | 12% | 0 | 95% (active) | inactive | inactive | inactive | inactive
CCNc1cc(C(=O)N[C@@H](Cc2ccccc2)[C@H](O)CNCCC(C)(C)C)c(F)c(N2CCCCS2(=O)=O)c1 | 93% (active) | 2% | 2 | 98% (active) | inactive | inactive | inactive | inactive
C=CCN1CCC(N(Cc2cccc(Oc3ccccc3)c2)C(=O)C(c2ccccc2)c2ccccc2)CC1 | 79% (active) | 7% | -5 | 87% (active) | inactive | inactive | inactive | inactive
O=C(Nc1nc(-c2cc(F)ccc2F)cs1)c1cncc(Br)c1 | 3% | 16% | -4 | 85% (active) | inactive | inactive | inactive | inactive
COc1ccc(C2CC(c3cccs3)=NN2C(=O)c2ccccc2)cc1OC (stereo not drawn) | 83% (active) | 5% | 5 | 99% (active) | inactive | inactive | inactive | inactive
CC1(C)CCC(C)(C)c2c1ccc(C1CCN(CCCCNC(=O)c3ccc(-c4ccc(C#N)cc4)cc3)CC1)c2O | 85% (active) | 81% (active) | 7 | 100% (active) | inactive | inactive | inactive | inactive
COCC(=O)N(Cc1ccccc1-c1cccc(CNCc2ccc3c(c2)OCO3)c1)C1CCN(Cc2ccccc2)CC1 | 72% (active) | 33% | -1 | 94% (active) | inactive | inactive | inactive | inactive
Cc1ccc(NC(=O)NC2CCN(c3ccnc4cc(Cl)ccc34)CC2)cc1 | 47% | 4% | -2 | 101% (active) | inactive | inactive | inactive | inactive
CCOC(=O)N1CCN(C(=O)Nc2ccc(Cl)cc2)CC1 | -2% | 4% | 0 | 92% (active) | inactive | inactive | inactive | inactive
CCC(O)c1ccc(Br)cc1NC(=O)c1cccc(Cl)c1 (stereo not drawn) | 52% (active) | -3% | -5 | 80% (active) | inactive | inactive | inactive | inactive
COc1ccc(Cl)cc1NC(=O)Nc1ccc2c(c1)CCN(C1CCC1)CC2 | 19% | 38% | -2 | 98% (active) | inactive | inactive | inactive | inactive
CCCc1cc(=O)[nH]c(-n2nc(C)cc2NC(=O)CC(c2ccccc2)c2ccccc2)n1 | 88% (active) | 39% | 4 | 97% (active) | inactive | inactive | inactive | inactive
Cc1sc2ncnc(Sc3nnc(N)s3)c2c1C | 100% (active) | 9% | -1 | 101% (active) | inactive | inactive | inactive | inactive
Cc1ccccc1OCC(O)CN1CCC(C2CCN(CC(O)COc3ccccc3C)CC2)CC1 (stereo not drawn) | 51% (active) | 12% | -4 | 100% (active) | inactive | inactive | inactive | inactive
O=C(Nc1ccc2c(c1)CCN2C1CCN(Cc2cccc(F)c2F)C1)c1ccco1 (stereo not drawn) | 90% (active) | -4% | 0 | 87% (active) | inactive | inactive | inactive | inactive
